Compound activity: PubChem, National Center for Advancing Translational Sciences (NCATS)
Vif-APOBEC3F blk = inhibitors of Vif-A3F interaction; HeLa A3F-eYFP + Vif (tagged APOBEC3F with the HIV-1 protein that degrades it), YFP fluorescence increase; Potency, µM (top dose mostly 46.1 µM), inactives show top-dose activity, negative = active; 390,000 tested, 0.2% active; AID 602313; also: % of control where 0% means no effect; nearly all actives have a fitted effect of over 65% in size
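HeLa cells stably expressing Vif plus C-terminally eYFP-tagged A3F were seeded, incubated overnight at 37 deg C, dosed with compound, incubated overnight again at 37 deg C. Yellow fluorescence (Ex 488/Em 500-530) reported blocked Vif-mediated A3F-eYFP degradation.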
VDR inh = inhibitors of human vitamin D receptor. VDR-SRC2-3 peptide fluorescence polarization, 2 h. Potency, µM, without a hit: max response, negative = inhibition, actives largely listed as inhibitors. 400,000 tested, 0.93% active. AID 504847; also: % is scaled to controls: 0 for no effect and ±100 for the full control effect
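The screen uses fluorescence polarization to detect compounds that interfere with recruitment of the SRC2-3 coactivator peptide to VDR; plates are read after 2 h at room temperature.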
TrxR1 substrate = substrates of rat thioredoxin reductase 1 | O89049 | purified TrxR1 substrate turnover, NADPH consumption readout | Potency, µM (series often up to 114 µM), inactives show at the top dose activity change, negative = substrate turnover | 390,000 tested, 0.01% active; also: % is scaled to controls: 0 for no effect and ±100 for the full control effect; nearly all actives have a fitted effect of over 50% in size
Target sequence (O89049 whole entry, looked up): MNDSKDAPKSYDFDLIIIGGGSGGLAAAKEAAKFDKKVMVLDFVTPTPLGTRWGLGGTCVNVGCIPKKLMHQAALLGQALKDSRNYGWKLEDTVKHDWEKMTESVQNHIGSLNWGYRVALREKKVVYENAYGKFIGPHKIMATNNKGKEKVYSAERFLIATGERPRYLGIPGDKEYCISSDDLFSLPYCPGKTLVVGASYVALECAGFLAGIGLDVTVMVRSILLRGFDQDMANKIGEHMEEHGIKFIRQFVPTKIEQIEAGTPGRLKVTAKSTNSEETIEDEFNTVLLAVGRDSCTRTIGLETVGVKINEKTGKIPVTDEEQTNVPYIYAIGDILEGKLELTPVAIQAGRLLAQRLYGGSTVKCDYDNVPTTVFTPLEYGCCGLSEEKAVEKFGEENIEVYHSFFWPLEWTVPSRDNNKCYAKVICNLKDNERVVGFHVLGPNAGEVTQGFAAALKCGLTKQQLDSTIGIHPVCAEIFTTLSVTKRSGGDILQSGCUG
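Rat TrxR1, dispensed at 90 nM, was prereduced with 400 uM NADPH (final) for 5 min at ~22 deg C, then incubated with compound 15 min before 400 uM selenite. A first-read NADPH fluorescence drop versus no-compound background flagged substrates.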
Vif-A3G inh = blocks the Vif interaction with human APOBEC3G; Q9HC16; HeLa A3G-eYFP + Vif (tagged APOBEC3G with the HIV-1 protein that degrades it), YFP fluorescence, overnight; Potency, µM (highest dose often 46.1 µM), for the others: top-dose activity, negative = active, most hits filed as inhibitors; 410,000 tested, 0.076% active; AID 602310; also: % is scaled to controls: 0 for no effect and ±100 for the full control effect; nearly all actives have a fitted effect of over 60% in size
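Read-out is eYFP fluorescence (Ex 488/Em 500-530) from Vif-expressing HeLa A3G-eYFP cells; more signal means A3G escaped Vif-mediated degradation. Cells plated overnight, compound pinned in, incubated overnight at 37 deg C.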
rTrxR1 inhibitor = rat TrxR1 inhibition; 390,000 tested, 1% active; Potency, µM (series often up to 114 µM), for the others: at the highest dose activity change, negative = inhibition, actives largely listed as inhibitors; O89049; AID 588453; recombinant rTrxR1, NADPH fluorescence consumption, selenite substrate; also: % is scaled to controls: 0 for no effect and ±100 for the full control effect; nearly all actives have a fitted effect of over 65% in size
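Rat TrxR1 (90 nM in the dispensed reagent) was pre-reduced with 400 uM NADPH for 5 min at room temperature, then incubated with compound for 15 min. After 400 uM selenite was added, NADPH fluorescence (Ex 340/Em 450 nm) was followed for 8 min.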
The depositor's hits bear a star; ? = inconclusive; . = not tested or not shown; [ ] = dose if it differs, or a comment. Compounds with a hit are over-represented: about 1.8% of the library has one in this group of screens. Calls follow the shape of the dose curve; as a rule, active = well fitted curve in the direction sought with a large enough effect; inconclusive = small, poorly fitted or top-dose-only effect, or another doubt; inactive = no such curve, though single readings can be large; an effect the other way counts as inactive or inconclusive. Potency is read from the fitted curve at half-maximal effect.

SMILES	Vif-APOBEC3F blk	VDR inh	TrxR1 substrate	Vif-A3G inh	rTrxR1 inhibitor
Cc1nnnn1/C(=C\c1ccccc1)C(=O)OCC(=O)Nc1cccc(S(=O)(=O)N(C)C)c1	-6%	45µM*	-8%	?	13µM*
N=c1n(CC(=O)c2ccc([N+](=O)[O-])cc2)c2ccccc2n1Cc1ccccc1	13µM*	-22%	-5%	?	-1%
O=[N+]([O-])c1ccccc1S(=O)(=O)Nc1ccc(-c2ccc(N3CCOCC3)nn2)cc1	13µM*	5%	0%[57.1 µM]	-12%	7%[57.1 µM]
CCCCCC(O)C=CC1C(O)CC(O)C1CC=CCCCC(=O)O (centres undefined)	-1%	.	.	-1%	.
CCc1nc(N2CCN(C(=O)CCl)CC2)c2c3c(sc2n1)CC(C)CC3 (centres undefined)	16%	?	5%	1%	22µM*
Cc1cccc(NC(=O)COc2ccccc2C(=O)Nc2ccccc2)c1	.	.	-3%	.	1%
COc1ccc(/C=C/C(=O)c2cccs2)c(OC)c1	.	11µM*	.	.	.
COc1ccc(CN(C)c2ccc(-c3nc(C)no3)cc2[N+](=O)[O-])cc1	-4%	15%	-4%	-10%	4%
O=C(CSc1ccc(-c2nc3ccccc3[nH]2)cn1)N1CCN(C(=O)c2ccco2)CC1	-10%	?	37%	5%	1.4µM*
COc1cc(/C=C2\N=C(C)OC2=O)cc(Cl)c1OC(C)=O	10%	?	-5%	2%	40µM*
N#C/C(=C\c1cc(Cl)cc(Cl)c1O)C(=O)NC1CCCCC1	-22%	-2%	-15%	0%	79µM*
Nc1scc2c(C(=O)O)nn(-c3ccccc3)c(=O)c12	5%	?	-3%[57.1 µM]	10%	9%[57.1 µM]
CCCN1C(=O)/C(=C/c2ccncc2)SC1=S	-2%	?	-6%	1%	0%
O=C(COc1ccc(S(=O)(=O)N2CCOCC2)cc1)N1CCOCC1	-19%	?	-14%	1%	-14%
Cc1ccc(N=C2NC(=O)/C(=C/c3cccn3C)S2)cc1C	?	-1%	-6%	?	15%[11.4 µM]
COc1ccc(NC(=O)Cc2ccc(Cl)c(Cl)c2)cn1	-4%	-15%	-9%	-2%	16%[57.1 µM]
Cc1ccc(NC(=S)Nc2cccc3cnccc23)cc1	0%	?	-1%[57.1 µM]	-2%	?
COc1nc(C#N)nc(N2CCCCC2)n1	.	-18%	-3%	-6%	?
Cc1ccc(SC2=C(Sc3ccc(C)cc3)C(=O)c3ccccc3C2=O)cc1	8.9µM*	?	-11%	-10%	?
Cc1ccc(C(=O)Cn2c3c(sc2=N)CCCC3)cc1	.	-17%	.	.	.
CCC1=[N+](C)CCn2c(C)ccc21	4%	11%	6%[57.1 µM]	3%	0%[57.1 µM]
COc1ncc2nc(-c3cn(C)c4ccccc34)c(=O)n(CCc3ccccc3)c2n1	.	-1%	.	.	.
Cc1cc(O)c(CN2CCN(c3ccc(F)cc3)CC2)c2oc(=O)cc(C)c12	2%	5%	739%	0%	79µM*
O=C1C2C3CCCC3=C3CCCC3C2C(=O)N1c1ccccc1Cl (centres undefined)	.	-6%	-5%	-5%	?
CC1=NNC(=O)C1C(c1ccc(Cl)cc1)C(C#N)C#N (centres undefined)	-2%	79µM*	5%	-7%	?
Cc1ccc(C)c(NC(=O)CCN2C(=O)c3ccccc3Sc3ncccc32)c1	0%	2%	5%	2%	50µM*
